Laboratory results from PubChem BioAssay (EPA / NIEHS).
Results filed as inconclusive are left out. More than one record can exist for a structure, and the calls need not agree. Calls of active or inactive are those of the source. Rule for the calls: active = hit-call score of the fitted dose curve at least 0.9, where 1 is the maximum; inconclusive = response in the unintended direction; inactive = score below 0.9.

Assay: ACEA_AR_agonist_AUC_viability: ACEA Biosciences xCELLigence Real-Time Cell Analysis on Androgen Receptor Agonism for Viability (AID 2283775);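 for AC50: viability read 80 hours after compound addition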
Method: ACEA_AR_agonist is a cell-based, single-readout assay that uses 22Rv1, a human prostate cancer cell line, with measurements taken at 80 hours after chemical dosing in a 384-well plate, although TO5 and TO6 (mc0.srcf) used a 96-well plate. Differences in plate size can be ignored given data normalization.ACEA_AR_80hr is one of two assay component(s) measured or calculated from the ACEA_AR assay. It is designed to make measurements of real-time cell-growth kinetics, a form of growth reporter, as detected with electrical impedance signals by Real-Time Cell Electrode Sensor (RT-CES) technology.Data from the assay component ACEA_AR_AUC_viability was analyzed in the positive analysis fitting direction relative to DMSO as the negative control and baseline of activity. Using a type of growth reporter, loss-of-signal activity can be used to understand changes in the viability. Furthermore, this assay endpoint can be referred to as a secondary readout, because this assay has produced multiple assay endpoints where this one serves a viability function. To generalize the intended target to other relatable targets, this assay endpoint is annotated to the cell cycle intended target family, where the subfamily is cytotoxicity.
The xCELLigence system Multi-E-Plate stations were used to measure the time-dependent response to chemicals. Each compound was tested in an eight-point, 1:4 serial dilution series starting at a maximum final concentration of 100 uM. A maximum starting concentration of 0.5% DMSO was present in the 100 uM chemical samples and was diluted along with the test article dilution series. The screen was performed in biological duplicate using two separate, 96-well, E-Plates 96 for each dilution series (n = 2). Positive controls (MG132 and testosterone) and a negative control (assay media) were tested in quadruplicate on each testing plate. Then, 0.5% and 0.125% DMSO were tested in duplicates in each plate to serve as solvent controls for the 2 highest concentrations of testing compounds: 100 uM and 25 uM. Reference compounds were tested with 8 concentrations with 1:5 serial dilutions. All screening was carried out by ACEA Biosciences, Inc. (San Diego, CA). 22Rv1 cells purchased from ATCC were maintained in media supplemented with 10% fetal bovine serum (FBS). Before screening, 22Rv1 cells were preconditioned in assay medium. Cells were then detached and seeded in E-Plates 96 in assay medium. After overnight monitoring of growth once every hour, compounds were added to […] cells and remained in the medium until the end of the experiment. Cellular responses were then recorded once every 5 min for the first 5 h, and once every hour for an additional 100 h.
For O=S(=O)(c1ccc(Cl)cc1)c1ccc(Cl)cc1, the outcome was “inactive”.
With O=C1CCCN1 the outcome was “inactive”.
With C[C@H]1CCCC(=O)CCC/C=C/c2cc(O)cc(O)c2C(=O)O1 the AC50 was 30.3 µM (active) and the outcome was “inactive”.
For CC(C)(c1ccc(OCC2CO2)cc1)c1ccc(OCC2CO2)cc1 (stereo not given), the outcome was “inactive”.
For CC(C)(c1ccccc1)c1ccc(O)c(C(C)(C)c2ccccc2)c1, the AC50 was 10.1 µM (active).
With C=CCc1ccc(OC)cc1 the outcome was “inactive”.
In the case of Fc1ccc(C2(Cn3cncn3)OC2c2ccccc2Cl)cc1 (stereo not given), the outcome is reported as “inactive”.
For NC(=O)O, the outcome was “inactive”.
For O=C(Cc1ccccc1)c1ccccc1, the outcome was “inactive”.
In the case of O=C(OC1CCCCC1)c1ccccc1C(=O)OC1CCCCC1, the outcome is reported as “inactive”.
With CCOP(=S)(OCC)Oc1nc(Cl)c(Cl)cc1Cl the AC50 was 83.9 µM (active).
For ClC1(Cl)C2(Cl)C3(Cl)C4(Cl)C(Cl)(Cl)C5(Cl)C3(Cl)C1(Cl)C5(Cl)C24Cl (stereo not given), the outcome was “inactive”.
In the case of O=C(O)C(F)(F)C(F)(F)C(F)(F)C(F)(F)C(F)(F)C(F)(F)C(F)(F)C(F)(F)C(F)(F)C(F)(F)F, the AC50 is reported as 36 µM (active).
For COc1ccc(C=O)cc1, the outcome was “inactive”.
For CCC[CH2][Sn]([CH2]CCC)([CH2]CCC)[O]C(=O)c1ccccc1, the AC50 was 4.45 µM (active).
In the case of CCC(C)(C)c1ccc(O)c(C(C)(C)CC)c1, the outcome is reported as “inactive”.
With Cl/C=C/Cl the outcome was “inactive”.
With CC12CC1(C)C(=O)N(c1cc(Cl)cc(Cl)c1)C2=O (stereo not given) the outcome was “inactive”.
With CC1(C)CCC(Cc2ccc(Cl)cc2)C1(O)Cn1cncn1 (stereo not given) the outcome was “inactive”.
For C=C(C)C(=O)[O][Sn]([CH2]CCC)([CH2]CCC)[CH2]CCC, the AC50 was 1.43 µM (active).
For Clc1ccc(C2(Cn3cncn3)CC(Br)CO2)c(Cl)c1 (stereo not given), the outcome was “inactive”.
For CCC1(c2ccc(N)cc2)CCC(=O)NC1=O (stereo not given), the outcome was “inactive”.
For COP(=O)(OC)OC, the outcome was “inactive”.
In the case of Cc1ccccc1C(=O)Nc1cccc(OC(C)C)c1, the outcome is reported as “inactive”.
In the case of CC(=O)C=C(C)C, the outcome is reported as “inactive”.
With CN(C)N=O the outcome was “inactive”.
For Cn1sc(Cl)cc1=O, the AC50 was 77.2 µM (active).
In the case of COP(=S)(OC)Oc1ccc(Sc2ccc(OP(=S)(OC)OC)cc2)cc1, the outcome is reported as “inactive”.
With O=[N+]([O-])c1ccc(O)c([N+](=O)[O-])c1 the AC50 was 50 µM (active).
For CCC(=O)C(CC(C)N(C)C)(c1ccccc1)c1ccccc1 (stereo not given), the AC50 was 22.3 µM (active).
With CCN1CCC2(CC1)COc1cc3c(cc12)N(C(=O)c1ccc(-c2ccc(-c4nnc(C)o4)cc2C)cc1)CC3 the AC50 was 9.92 µM (active).
With Oc1ccc(-c2ccccc2)cc1 the outcome was “inactive”.
With O=C1C2(Cl)C3(Cl)C4(Cl)C(Cl)(Cl)C5(Cl)C3(Cl)C1(Cl)C5(Cl)C24Cl (stereo not given) the AC50 was 7.07 µM (active).
For CCOC(=O)Nc1cccc(OC(=O)Nc2ccccc2)c1, the outcome was “inactive”.
For CC(=O)[O][Hg][c]1ccccc1, the AC50 was 1.68 µM (active).
With [O-][Cl+2]([O-])O the outcome was “inactive”.
For CCOP(=S)(OCC)SCSP(=S)(OCC)OCC, the outcome was “inactive”.
In the case of COP(=O)(OC)O/C(=C\Cl)c1cc(Cl)c(Cl)cc1Cl, the outcome is reported as “inactive”.
In the case of CC(C)(C)c1cc(O)ccc1O, the AC50 is reported as 90.9 µM (active).
